# Experimental data: PubChem BioAssay
# Activity calls are given as the source filed them. Unless noted, the rule behind the calls is not given here.
# Key:
# [1] = resazurin metabolic signal in HepG2 cells – cell-based, resazurin fluorescence, 24 h, PK04 Diversity Set, profiling panel (AID 1172); conditions: HepG2 viability, higher = more signal
# [2] = budding yeast growth changes without added modifier – OD600, strain BY4716, 24 h, basal condition, primary screen (AID 1173); conditions: S. cerevisiae BY4716 growth, OD600, 24 h; higher = more signal, called active from +8 up or from −8 down
# [3] = viability profiling in MM1S myeloma cells – cell-based, resazurin fluorescence, basal, 24 h, PK04 Diversity Set, profiling panel (AID 1174); conditions: higher = more signal, called active from +8 up or from −8 down;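 note: MM1S multiple myeloma cell line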
# [4] = target: Dihydroorotate dehydrogenase (quinone), mitochondrial (Plasmodium falciparum (isolate 3D7)) (UniProt Q08210); test: inhibition of P. falciparum DHODH – biochemical, C-terminal His tag, absorbance 600 nm, primary screen (AID 1175); conditions: PfDHODH enzyme, DCIP absorbance 600 nm; higher = more signal, called active from +8 up or from −8 down;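 note: recombinant parasite enzyme with a five histidine tag at its C terminus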
# Chain of Dihydroorotate dehydrogenase (quinone), mitochondrial (Plasmodium falciparum (isolate 3D7)) (Q08210 whole entry, looked up): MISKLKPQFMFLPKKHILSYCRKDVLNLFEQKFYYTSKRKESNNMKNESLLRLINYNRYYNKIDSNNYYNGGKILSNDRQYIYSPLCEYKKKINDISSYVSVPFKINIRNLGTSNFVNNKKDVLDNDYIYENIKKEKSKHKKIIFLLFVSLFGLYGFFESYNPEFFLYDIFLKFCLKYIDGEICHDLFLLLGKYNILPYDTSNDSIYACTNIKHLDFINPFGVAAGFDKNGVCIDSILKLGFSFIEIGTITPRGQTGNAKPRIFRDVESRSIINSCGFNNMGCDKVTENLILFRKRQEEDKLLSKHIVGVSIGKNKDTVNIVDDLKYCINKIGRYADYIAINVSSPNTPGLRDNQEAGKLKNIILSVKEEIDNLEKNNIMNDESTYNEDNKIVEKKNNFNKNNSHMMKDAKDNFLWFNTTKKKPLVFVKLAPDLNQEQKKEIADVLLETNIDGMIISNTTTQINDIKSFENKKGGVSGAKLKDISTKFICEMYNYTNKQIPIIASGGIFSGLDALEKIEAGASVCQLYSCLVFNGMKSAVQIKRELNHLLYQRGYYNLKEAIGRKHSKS
# [5] = inhibition of PAO1 biofilm formation – strain PAO1, LB-PBS medium, absorbance 600 nm, primary screen (AID 1176); conditions: P. aeruginosa PAO1 growth/biofilm, A600, 12 h; higher = more signal
# [6] = growth modulation of vineyard yeast isolate – strain RM11-1a, OD600, basal, 24 h, primary screen (AID 1177);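 note: cultures grown under basal conditions with no added stressor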; conditions: S. cerevisiae RM11-1a growth, OD600, 24 h; higher = more signal, called active from +8 up or from −8 down
# [7] = growth of efflux-deficient E. coli DRC39 – strain DRC39, OD650, 24 h, E. coli filamentation inducers, primary screen (AID 1178);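 note: growth measured as culture turbidity by optical density at 650 nm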; conditions: E. coli DRC39 acrAB, higher = more signal, called active from +8 up or from −8 down
# [8] = growth of efflux-deficient E. coli DRC39 – strain DRC39, OD650, 48 h, E. coli filamentation inducers, primary screen (AID 1179);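 note: screen aims at cell division blockers that make cells filament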; conditions: E. coli DRC39 delta-acrAB growth, higher = more signal, called active from +8 up or from −8 down
# [9] = viability profiling in RPMI8226 myeloma cells – cell-based, resazurin fluorescence, basal, 24 h, PK04 Diversity Set, profiling panel (AID 1180); conditions: higher = more signal;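 note: RPMI8826 multiple myeloma cell line at 5000 cells per well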
# [10] = target: E3 ubiquitin-protein ligase XIAP (Homo sapiens) (UniProt P98170); test: small molecules binding XIAP protein – biophysical, small-molecule microarray, fluorescence 635 nm, primary screen (AID 1181); conditions: higher = more signal;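 note: score merges 667 nm emission and signal to noise over triplicate slides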
# Chain of E3 ubiquitin-protein ligase XIAP (Homo sapiens) (P98170 whole entry, looked up, the tested form may be a part): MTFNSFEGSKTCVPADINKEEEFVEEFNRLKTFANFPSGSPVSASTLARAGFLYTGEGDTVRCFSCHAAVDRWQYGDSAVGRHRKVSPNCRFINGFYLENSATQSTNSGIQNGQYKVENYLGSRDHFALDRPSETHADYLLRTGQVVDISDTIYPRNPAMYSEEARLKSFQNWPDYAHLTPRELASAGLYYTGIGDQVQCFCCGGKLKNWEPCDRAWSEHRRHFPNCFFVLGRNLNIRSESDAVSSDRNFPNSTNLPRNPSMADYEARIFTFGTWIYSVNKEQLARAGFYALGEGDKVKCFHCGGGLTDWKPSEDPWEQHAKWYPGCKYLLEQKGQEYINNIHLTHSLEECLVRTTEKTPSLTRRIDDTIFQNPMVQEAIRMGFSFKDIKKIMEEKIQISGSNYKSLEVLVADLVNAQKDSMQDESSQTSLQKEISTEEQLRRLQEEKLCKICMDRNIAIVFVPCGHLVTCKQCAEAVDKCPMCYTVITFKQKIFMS
# [11] = test system: XIP peptide (Xip251-270) binding; test: XIP fragment 251-270 binding compounds – biochemical, small-molecule microarray, fluorescence 635/667 nm, 0.1 µg/mL protein, primary screen (AID 1182); conditions: fluorescent protein binding, 635 nm, higher = more signal, called active from +8 up or from −8 down
# XIP peptide (Xip251-270) = test: compounds binding XIP fragment 251-270 – biochemical, small-molecule microarray, fluorescence 635/667 nm, 0.5 µg/mL protein, primary screen (AID 1183); conditions: fluorescence 635 nm, higher = more signal
# [12] = blood-stage malaria parasite viability loss – strain 3D7, DAPI fluorescence, 100 nL, primary screen (AID 1184);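 note: parasites grown inside human red blood cells in medium with human serum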; conditions: P. falciparum 3D7 growth, 3 d, higher = more signal
# [13] = target: Homeobox protein Hox-A13 (Mus musculus) (UniProt Q62424); test: disruptors of Hoxa13 oligonucleotide interaction – biochemical, fluorescence polarization, labeled oligonucleotide, primary screen (AID 1185); conditions: Hoxa13:DNA binding, 15 min, higher = more signal, called active from +8 up or from −8 down
# Chain of Homeobox protein Hox-A13 (Mus musculus) (Q62424 whole entry, looked up): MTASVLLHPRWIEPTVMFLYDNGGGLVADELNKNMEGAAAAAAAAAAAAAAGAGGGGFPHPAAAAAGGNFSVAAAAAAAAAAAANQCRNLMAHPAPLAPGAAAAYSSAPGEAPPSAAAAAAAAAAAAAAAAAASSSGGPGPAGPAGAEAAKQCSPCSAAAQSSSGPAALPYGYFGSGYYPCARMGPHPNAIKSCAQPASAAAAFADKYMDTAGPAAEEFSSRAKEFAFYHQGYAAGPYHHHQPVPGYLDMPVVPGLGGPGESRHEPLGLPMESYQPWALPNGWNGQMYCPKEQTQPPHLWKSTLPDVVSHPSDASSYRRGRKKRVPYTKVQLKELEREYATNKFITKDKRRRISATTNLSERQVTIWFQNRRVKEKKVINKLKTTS
# [14] = blockers of DNA damage checkpoint Chk1 activation – imaging, HeLa, hydroxyurea, phospho-Chk1 antibody, percent positive cells, primary screen (AID 1186); conditions: hydroxyurea-induced phospho-Chk1 immunofluorescence imaging, higher = more signal
# [15] = blockers of DNA damage checkpoint Chk1 activation – imaging, HeLa, hydroxyurea, phospho-Chk1 nuclear intensity, primary screen (AID 1187); conditions: hydroxyurea-induced phospho-Chk1 immunofluorescence imaging, higher = more signal
Structure (SMILES),z-score [1],z-score [2],z-score [3],composite z-score [4],z-score [5],z-score [6],z-score [7],z-score [8],z-score [9],composite z-score [10],composite z-score [11],composite z-score (XIP peptide (Xip251-270)),z-score [12],z-score [13],z-score [14],z-score [15]
CCN(CC)c1ccc(N2CC=CC34O[C@@H]5/C=C\CCC(C)OC(=O)C5[C@H]3C(=O)N(CCCO)[C@@H]4C2=O)cc1 (stereo not given in full),-0.649,1.09 (inactive),0.267 (inactive),0.424 (inactive),-0.745 (inactive),1.21 (inactive),0.692 (inactive),0.562 (inactive),0.47,-0.0243,0.217 (inactive),0.974,-0.0779,-6.38 (inactive),0.0745 (inactive),-0.0024 (inactive)
COCCOC(=O)N1C(=O)[C@@]2(c3ccccc31)[C@H](C(N)=O)[C@H]1C(=O)O[C@H](c3ccccc3)[C@H](c3ccccc3)N1[C@@H]2c1ccccc1OCCO,-1.23,0.225 (inactive),-2.56 (inactive),0.692 (inactive),0.517 (inactive),1.63 (inactive),0.201 (inactive),-0.158 (inactive),-4.25,0.209,3 (inactive),0.801,-0.418,-4.4 (inactive),0.228 (inactive),0.42 (inactive)
NC(=O)NCC#Cc1ccc2c(c1)[C@]1(C(=O)N2)[C@H](c2ccc(O)cc2)N2[C@H](c3ccccc3)[C@H](c3ccccc3)OC(=O)[C@H]2[C@@H]1C(=O)N1CCCCCCC1,0.855,1.16 (inactive),0.949 (inactive),-0.127 (inactive),1.1 (inactive),1.96 (inactive),1.04 (inactive),-0.817 (inactive),1.36,-0.0925,0.145 (inactive),0.469,0.308,1.52 (inactive),-0.374 (inactive),-0.693 (inactive)
CC(C)[Si]1(C(C)C)O[C@@H](c2ccccc2)c2cc(C3CC3)nc(-c3ccccc3)c21,0.972,0.0055 (inactive),0.656 (inactive),0.45 (inactive),0.632 (inactive),-0.403 (inactive),-0.281 (inactive),-0.785 (inactive),0.21,0.0785,-0.431 (inactive),0.555,0.0193,-1.21 (inactive),-0.652 (inactive),-0.694 (inactive)
COCC1=C2[C@@H](CCc3ccccc3)OB(O)C[C@@H]2n2c(=O)n(-c3ccccc3)c(=O)n2C1,0.0883,-1.24 (inactive),-0.177 (inactive),0.653 (inactive),0.248 (inactive),-0.352 (inactive),0.969 (inactive),0.545 (inactive),0.0549,0.698,-0.0712 (inactive),0.835,1.25,-4.79 (inactive),0.0264 (inactive),-0.295 (inactive)
O=C1NC(=O)C2C1C=CC(C(O)Cc1ccccc1)N2Nc1ccccn1 (stereo not given),-0.507,0.424 (inactive),-0.164 (inactive),0.195 (inactive),-0.118 (inactive),-0.979 (inactive),0.374 (inactive),1.42 (inactive),-0.448,-0.136,-0.0757 (inactive),0.804,0.396,-3.75 (inactive),-0.349 (inactive),-0.306 (inactive)
N#Cc1ccc(NN2C(C(O)c3cc(C(F)(F)F)cc(C(F)(F)F)c3)C=CC3C(=O)N(c4ccccc4)C(=O)C32)cc1 (stereo not given),-1.75,-0.102 (inactive),-0.758 (inactive),0.678 (inactive),1.14 (inactive),-0.0165 (inactive),-1.55 (inactive),-0.56 (inactive),-0.409,0.0239,1.67 (inactive),0.479,-0.496,-1.5 (inactive),0.245 (inactive),-0.0521 (inactive)
CC1CC/C=C\[C@H]2OC34C=CCN(Cn5nnc6ccccc65)C(=O)[C@H]3N(CCO)C(=O)[C@@H]4C2C(=O)O1 (stereo not given in full),0.831,-0.895 (inactive),0.869 (inactive),-0.895 (inactive),0.773 (inactive),-0.943 (inactive),0.673 (inactive),-0.108 (inactive),1.04,0.235,0.711 (inactive),0.855,-0.611,-5.38 (inactive),-0.384 (inactive),-0.173 (inactive)
C=C(/C(=C/C[C@@H](OC(=O)c1ccncc1)c1ccc(OCCO)cc1)c1cnc2ccccc2c1)C(C)C,0.384,-18.5 (active),-0.684 (inactive),-10.5 (active),-0.235 (inactive),-22.1 (active),0.872 (inactive),0.432 (inactive),0.206,-0.0373,-0.214 (inactive),0.565,-2.84,-5.46 (inactive),-0.452 (inactive),-0.051 (inactive)
NCCCCCNC(=O)[C@@H]1C[C@@H]2C(=O)N3CCC[C@H]3C(=O)N2[C@@H]1c1cccc(OCCO)c1,0.0359,-0.582 (inactive),0.199 (inactive),-0.801 (inactive),-0.226 (inactive),-0.914 (inactive),0.0544 (inactive),-0.109 (inactive),-0.0506,0.522,0.536 (inactive),-0.0496,0.398,-3.71 (inactive),0.0592 (inactive),0.182 (inactive)
